# Bioassay records as filed in PubChem.
# Only some compounds are listed: those with a hit (about 21% of all), similar ones and a draw of the others.
# Pf growth 96h: P. falciparum growth inhibition at 96 hours; Potency, µM (highest dose often 28.7 µM), inactives show top-dose activity change, negative = inhibition, actives largely listed as inhibitors; P. falciparum luciferase reporter growth, 96 h; actives 6.9% (n = 320,000); active means well fitted inhibition curve with a large enough effect; inconclusive means small, poorly fitted or top-dose-only effect, or another doubt; inactive means no such curve, though single readings can be large or run the other way; further: potency means the concentration at half of the fitted maximal effect; on the % scale 0 is the no-effect control and ±100 the full control effect
#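 Cell-based qHTS: luciferase-tagged P. falciparum in erythrocytes (2% hematocrit, 0.05% parasitemia final) incubated with compounds for 96 hours, 37 C, 5% CO2; luciferase detection reagent then added and luminescence measured.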
# Pf growth 48h: P. falciparum growth inhibition at 48 hours (one generation); P. falciparum luciferase growth in erythrocytes, 48 h; actives 5.9% (n = 310,000); Potency, µM (highest dose often 28.7 µM), inactives show at the top dose activity change, negative = inhibition, usual class: inhibitors; active means well fitted inhibition curve with a large enough effect; inconclusive means small, poorly fitted or top-dose-only effect, or another doubt; inactive means no such curve, though single readings can be large or run the other way; further: potency means the concentration at half of the fitted maximal effect; on the % scale 0 is the no-effect control and ±100 the full control effect
#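 Read-out is firefly luciferase luminescence from an integrated reporter in P. falciparum, so falling signal marks reduced parasite growth. Infected erythrocytes were at 2% hematocrit and 0.1% parasitemia (final) in Albumax-supplemented RPMI 1640.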
# NS1 function inh: inhibitors of influenza NS1 protein function; Potency, µM (highest dose often 46.1 µM), for inactives: at the top dose activity, positive = more growth; actives 0.4% (n = 270,000); further: potency means the concentration at half of the fitted maximal effect; actives are rising curves; nearly all actives have a fitted effect of over 50% in size
#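 OD600 was taken as the measure of yeast growth restored by compound in an NS1-expressing S. cerevisiae strain. Cells had been washed out of glucose medium and diluted 1:100 into galactose -URA medium, pH 6.0.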
# Shiga toxin inh: Shiga toxin inhibition; AID 2315; inhibition, % at 38.7 µM; actives 9.2% (n = 290,000); Vero cells, Shiga toxin protein synthesis inhibition reporter; in the data active means inhibition mostly above about 28%, no sharp cut-off; inactive means mostly below about 43%; further: 0% is about no effect
# Cycloheximide cs: affects cycloheximide protein synthesis inhibition readout, counter-screen; cell reporter, cycloheximide protein synthesis inhibition counterscreen; AID 2314; actives 12% (n = 300,000); max response, %; in the data active means max response mostly above about 13%, no sharp cut-off; inactive means mostly below about 14%; further: read at 38.3 µM for the half of the compounds with a filed dose; 0% is about no effect
# SARS PLP yeast: SARS-CoV PLP inhibition in yeast; actives 0.19% (n = 330,000); AID 485353; Potency, µM (highest dose often 32.9 µM), for inactives: top-dose activity, positive = growth rescue, actives largely listed as activators; S. cerevisiae expressing SARS-CoV PLpro, growth rescue; further: potency means the concentration at half of the fitted maximal effect; 0% is about no effect; nearly all actives have a fitted effect of over 55% in size
# * hit, by the source's call; i = inactive; ? = inconclusive; / = no result shown. Unless noted, the call rests on the fitted dose curve.
SMILES,Pf growth 96h,Pf growth 48h,NS1 function inh,Shiga toxin inh,Cycloheximide cs,SARS PLP yeast
Cc1ccc(S(=O)(=O)Nc2nc3ccc(S(C)(=O)=O)cc3s2)cc1,12µM*,-12%,-2%,-11,-1,-3%
Cc1cccc(N2C(=O)N3[C@H](c4ccc(Cl)cc4)[C@@H]4C(=O)N(C5CCCCC5)C(=O)[C@@H]4[C@]3(Cc3ccc(Cl)cc3)C2=O)c1,?,?,3%,-11,-3,-4%
CCN(c1ccccc1)S(=O)(=O)c1ccc2c(c1)CC(C)N2C(=O)C1CC1 (stereo unspecified),4.1µM*,?,-32%,3,5,17%
O=C(CCC1CCCN(C(=O)c2cccc(F)c2)C1)N1CCN(c2ccccn2)CC1 (stereo unspecified),-19%,-17%,-2%,12,0,4%
S=C(NCc1cccnc1)Nc1cc(Cl)cc(Cl)c1,?,2.9µM*,-6%,-5,7,0%
Cc1cc(OC(F)F)ccc1NC(=S)NCCc1ccccc1,-13%,0%,-1%,5,5,10%
NNC(=O)c1ccc(CSc2cccc3cccnc23)cc1,3%,-1%,/,20,23*,-2%
Nc1cccn2c(-c3ccc(Cl)c(Cl)c3)cnc12,i,i,/,92*,74*,-4%
CCOC(=O)/C=c1\sc2n(c1=O)CCN=2,?,1%,-13%,-21,-4,?
CCCCn1c(N)c(N(CCOC)C(=O)c2ccc(N3CCCC3=O)cc2)c(=O)[nH]c1=O,8%,-1%,/,/,/,0%
Clc1ccc(-c2nnc(Sc3nc4ccccc4o3)c3ccccc23)cc1,8%,37%,-2%,17,3,1%
COc1cccc(NC(=O)c2cc3ccccc3o/c2=N\O)c1,?,384%,-82%,/,19*,-19%
CCOc1ccc(-n2ccnc2SCC(=O)NCc2ccc3c(c2)OCO3)cc1,18%,41%,-64%,-18,-3,13%
Cc1oc(-c2ccc(Cl)cc2)cc1-c1nn2c(-c3ccoc3C)nnc2s1,?,?,10µM*,14,-1,-4%
COc1cc(C(=O)OCC(=O)NC(=O)NCc2ccccc2)ccc1OC(F)F,-22%,-7%,/,/,/,0%
CC(NC(=O)c1ccccc1F)C(=O)O (stereo unspecified),0%,24%,4%,-25,-6,-1%
N#Cc1nc(-c2cccc3ccccc23)oc1NCCN1CCOCC1,23%,-13%,-50%,33,15*,11%
O=C(O)CCC(=O)Nc1nc2ccccc2s1,6%,/,12%,-6,-3,-9%
CC(C)CCNC(=O)CSc1nc2ccsc2c(=O)n1NC(=O)c1ccccc1,?,58%,-9%,13,26*,7%
O=C(CN1C(=O)c2ccccc2C1=O)NCCc1c[nH]c2ccccc12,5.2µM*,-2%,11%,-8,-5,-1%
O=C(Cc1ccc(S(=O)(=O)N2CCOCC2)s1)Nc1nc2c(s1)CCCC2,9.3µM*,?,23%,3,9,-4%
O=C(Nc1nccs1)c1ccccn1,?,85%,/,97*,67*,3%
COC(=O)c1ccc(Cn2nnc3ccccc32)cc1,35%,?,-46%,2,-3,0%
COc1ccc(-c2cc3c(=O)n(CC(=O)NCc4cccnc4)ncn3n2)cc1,15µM*,198%,-7%,37*,28*,7%
Cc1ccc(S(=O)(=O)c2c(N)n(/N=C/c3ccco3)c3nc4ccccc4nc23)cc1,?,6.6µM*,-47%,11,-1,0%
SMILES,Pf growth 96h,Pf growth 48h,NS1 function inh,Shiga toxin inh,Cycloheximide cs,SARS PLP yeast
COc1ccc2oc(C)c(C(N)=O)c2c1,-23%,9%,-7%,1,-1,2%
N#CC1=C(N)Oc2cc(N)ccc2C1c1ccsc1 (stereo unspecified),10µM*,4%,26%,-2,-5,-5%
COc1ccc2oc(C(=O)Nc3nc4ccc(S(C)(=O)=O)cc4s3)c(C)c2c1,7%,?,/,/,/,2%
O=C(Nc1ccc(N2CCN(C(=O)c3ccco3)CC2)cc1)c1cccc(F)c1,?,?,-12%,16,22*,6%
CN1CCN(C2=Cc3ccc(Cl)cc3Sc3ccc(F)cc32)CC1,12µM*,13µM*,-6%,-7,-5,-21%
O=C(CNC(=O)c1ccc2c(c1)S(=O)(=O)N=C1CCCCCN12)Nc1ccc(F)c(F)c1,?,10µM*,/,/,/,-9%
CC(=O)N1c2ccccc2C2(O)N=C(C)SC12 (stereo unspecified),19%,16%,-3%,35,12*,-20%
Cc1ccc(NC(=S)Nc2ccc3cn[nH]c3c2)c(C)c1,15%,10%,/,20,2,1%
O=c1oc(-c2ccccc2[N+](=O)[O-])nc2ccccc12,?,4%,6%,-11,-1,0%
CCCc1cc(=O)[nH]c(N/N=C/C=C\c2ccccc2)n1,9%,-9%,4%,-4,-2,-1%
CCC(C)(C)NC(=O)/C=C/c1ccccc1[N+](=O)[O-],-2%,13%,/,-9,5,-4%
COc1ccc(OC)c(CNc2ncc(-c3ccc(F)cc3)n2C)c1,15µM*,?,7%,15,11,3%
Cc1[nH]nc(SCC(=O)N2CCCCCC2)c1[N+](=O)[O-],24%,-15%,0%,29,11,-1%
Cc1cccc(NC(=S)N/N=C/c2c[nH]c3ccccc23)c1,44%,?,2%,40*,14*,-89%
COCCN1CN=C(NS(=O)(=O)c2ccc(C)cc2)NC1,-14%,-8%,-4%,-6,13,-2%
O=C(CN(Cc1ccccc1F)S(=O)(=O)c1ccc(Cl)cc1)NCCC1=CCCCC1,12µM*,?,3%,-9,-3,-1%
COc1ccc(NC(=S)NN2CCN(C)CC2)cc1OC,2.3µM*,24%,3%,-6,-2,20%
O=C(CCn1cccc1)Nc1cccc(F)c1,12µM*,13%,6%,11,-2,10%
COc1ccc(S(=O)(=O)N2CCC(C(=O)N[C@H](C(=O)NCc3ccco3)C(C)C)CC2)cc1,-5%,-14%,3%,-10,-3,1%
Cc1ccc(NC(=O)CCSc2nnc(C)o2)cc1,-4%,0%,-7%,3,6,0%
C[n+]1cccc(C2C(C#N)=C(N)Oc3c2ccc2ccccc32)c1 (stereo unspecified),?,0.29µM*,6%,76*,51*,4%
